Source: PubChem BioAssay AID1974 (The Scripps Research Institute Molecular Screening Center, 2009)
Screen size: about 300,000 compounds; about 3,200 (1.1%) were called active. What follows is part of a selection rich in actives, with near analogues and random picks from the rest. Values without a mark were called inactive.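 Rule for the calls: active = inhibition above the campaign mean inhibition plus 3 SD (cut at about 35% in these data); inactive = the rest.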

biological target: Glutathione S-transferase omega-1 (Homo sapiens) (UniProt P78417); assay: inhibitors of recombinant GSTO1, primary screen, counter-screen for RBBP9 inhibitor project, biochemical, fluorescence polarization (AID 1974); conditions: recombinant GSTO1, activity-based probe fluorescence polarization; at 5.96 µM; active compounds read high;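 note: 0% = GSTO1-1 with DMSO and 100% = wells lacking GSTO1-1 enzyme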
Sequence (P78417 whole entry, looked up): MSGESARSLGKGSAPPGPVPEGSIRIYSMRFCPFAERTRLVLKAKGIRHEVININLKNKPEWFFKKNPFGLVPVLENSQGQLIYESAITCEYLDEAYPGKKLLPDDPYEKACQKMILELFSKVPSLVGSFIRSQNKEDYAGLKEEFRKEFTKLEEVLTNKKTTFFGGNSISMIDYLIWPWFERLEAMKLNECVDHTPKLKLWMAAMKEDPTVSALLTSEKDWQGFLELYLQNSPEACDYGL

Question: With `Cc1ccc([N+](=O)[O-])cc1S(=O)(=O)N1CCCN(C)CC1` as the molecule, how does the inhibition read?
Answer: 2.63%

Question: Which inhibition does the source give for `CCC(C)c1ccccc1N1CC(C(=O)N2CCN(S(=O)(=O)c3ccc(F)cc3)CC2)CC1=O` (centres undefined) here?
Answer: 2.71%

Question: `CCOc1ccc(CC(=O)NCCS(=O)(=O)N2CCN(c3ccccc3)CC2)cc1` was tested. Which inhibition did it give?
Answer: 2.49%

Question: For `COc1ccc2c(c1)[C@H]1[C@H](CO2)[C@H](c2ccccc2)[C@]2(C)C(=O)Nc3cc(F)c(F)cc3C(=O)N12`, which inhibition is on record?
Answer: -3.75%

Question: For `O=c1[nH]c2ccccc2n2c(-c3ccccc3)nnc12`, which inhibition is on record?
Answer: 69.1% (active)

Question: How did the inhibition turn out when `O=C1NCCn2nc3ccccc3c21` was run?
Answer: 3.49%

Question: How did the inhibition turn out when `CC(=O)c1c(-c2ccccc2)c2ccccc2[nH]c1=O` was run?
Answer: -2.94%

Question: How did the inhibition turn out when `O=C(c1cccnc1)N(c1cc2sc(=O)oc2c2ccccc12)S(=O)(=O)c1ccccc1` was run?
Answer: 66.5% (active)

Question: Which inhibition does the source give for `Cc1ccc(S(=O)(=O)N2CCCCC2)cc1C(=O)N(C)CC(=O)Nc1cccc(F)c1` here?
Answer: 6.24%

Question: Which inhibition does the source give for `OCC[C@H]1C[C@H](O)[C@@H](O)[C@]2(CCCCO2)O1` here?
Answer: 3.4%

Question: How did the inhibition turn out when `CC(C)(C)c1ccc(NC(=O)NCc2ccco2)cc1` was run?
Answer: 3.61%

Question: `COc1ccc(N(C(=O)c2cccnc2)S(=O)(=O)c2ccc3c(c2)n(C)c(=O)n3C)cc1` was tested. Which inhibition did it give?
Answer: 9.41%

Question: Which inhibition does the source give for `Cc1cc(=O)[nH]c(SCc2ccc(Cl)cc2)n1` here?
Answer: -4.37%

Question: Which inhibition does the source give for `O=C(N/N=C/c1c[nH]c2ccccc12)c1ccccc1O` here?
Answer: -1.35%

Question: `O=C(CCn1c(SCC(=O)c2ccccc2)nc2ccccc2c1=O)NCc1ccc(F)cc1` was tested. Which inhibition did it give?
Answer: 62.5% (active)

Question: How did the inhibition turn out when `Cc1cccc(N2CC(C(=O)Nc3ccccc3N3CCCC3)CC2=O)c1C` (centres undefined) was run?
Answer: -3.75%

Question: With `Cc1ccc(C(=O)OCC(=O)N2CC(C)CC(C)C2)cc1S(=O)(=O)N1CCCCC1` (centres undefined) as the molecule, how does the inhibition read?
Answer: 1.6%

Question: `O=C1CCCN1C(=O)COc1ccc([N+](=O)[O-])cc1` was tested. Which inhibition did it give?
Answer: -4.91%

Question: With `CCN(CC)CCn1c2c(c(SCC(=O)Nc3nc4ccccc4s3)nc1=O)CCCC2` as the molecule, how does the inhibition read?
Answer: -6.43%

Question: Which inhibition does the source give for `Cc1c(-c2cccc(Cl)c2)nc2ccccc2c1C(=O)OCC(=O)N(C)C1CCS(=O)(=O)C1` (centres undefined) here?
Answer: -6.81%

Question: `O=C(NCCS(=O)(=O)N1CCN(c2ccccc2)CC1)c1ccco1` was tested. Which inhibition did it give?
Answer: 1.82%

Question: With `O=C(CN1C(=O)c2ccccc2C1=O)NCc1ccc(C(=O)O)cc1` as the molecule, how does the inhibition read?
Answer: 3.69%

Question: How did the inhibition turn out when `COc1ccc(CCNC(=O)COC(=O)C2CCCCC2)cc1` was run?
Answer: 3.87%

Question: `CC1(C)S[C@@H]2[C@H](N=CN3CCCCCC3)C(=O)N2[C@H]1C(=O)O` was tested. Which inhibition did it give?
Answer: 1.77%

Question: How did the inhibition turn out when `Cc1cccc(C(C)C)c1NC(=O)COC(=O)C1CC(=O)N(Cc2ccccc2)C1` (centres undefined) was run?
Answer: 7.97%

Question: For `COCCn1c(SC(C)C(=O)NC2CC2)nnc1-c1cccc(C)c1` (centres undefined), which inhibition is on record?
Answer: 12.9%

Question: How did the inhibition turn out when `CSc1nsc(SCC(=O)Nc2cc(C(=O)O)ccc2C)n1` was run?
Answer: -0.11%

Question: How did the inhibition turn out when `COc1cccc(NC(=O)CSc2nnc(-c3cccnc3)o2)c1` was run?
Answer: -6.7%

Question: How did the inhibition turn out when `Cc1ccsc1C(=O)N/N=C/c1ccc([N+](=O)[O-])cc1` was run?
Answer: 0.47%

Question: `Cc1ccc(S(=O)(=O)CC(=O)Nc2sc(C)c(C)c2C(N)=O)cc1` was tested. Which inhibition did it give?
Answer: 0.44%

Question: Which inhibition does the source give for `O=[N+]([O-])c1ccc(N=Cc2c(O)ccc3ccccc23)cc1` here?
Answer: 37.5% (active)

Question: For `O=C(CCl)Nc1cccc(CP(=O)(c2ccccc2)c2ccccc2)c1`, which inhibition is on record?
Answer: 87.8% (active)

Question: `CC(C)N(C(=O)c1ccc(-c2ccccc2F)cc1)C(C)C` was tested. Which inhibition did it give?
Answer: 0.63%

Question: `CCCCCCSc1ccc([C@@H]2[C@@H]3C(=O)N(CC)C(=O)[C@@H]3[C@]3(C(=O)OC)CCCCN23)cc1OC` was tested. Which inhibition did it give?
Answer: -5.28%

Question: With `O=C(N/N=C/c1c(Cl)[nH]c2ccccc12)c1sc2ccccc2c1Cl` as the molecule, how does the inhibition read?
Answer: -18.9%

Question: How did the inhibition turn out when `NC(=O)CSc1nnc(NC(=O)c2ccc3ccccc3c2)s1` was run?
Answer: -7.13%

Question: Which inhibition does the source give for `Cc1ccc2nc(-c3ccncc3)cc(C(=O)Nc3ccncc3)c2c1` here?
Answer: 0.09%

Question: Which inhibition does the source give for `CCCc1nc2ccccc2c(=O)n1NC(=O)c1c(O)c2ccccc2[nH]c1=O` here?
Answer: 5.47%

Question: Which inhibition does the source give for `O=[N+]([O-])c1ncc(Br)cc1Nc1ccccc1` here?
Answer: 13.4%

Question: Which inhibition does the source give for `CC(OC(=O)CCC(=O)c1ccccc1)C(=O)Nc1ccc(F)cc1` (centres undefined) here?
Answer: 3.4%

Question: `O=C(NCC1CC1)c1onc(CSc2ccccc2)c1C(=O)NCC1CC1` was tested. Which inhibition did it give?
Answer: 4.37%

Question: How did the inhibition turn out when `O=c1[nH]c(/C=C/c2cccc(Br)c2)nc2ccccc12` was run?
Answer: -7.5%

Question: For `Cc1cc(C)n2nc(C(=O)OC(C)C(=O)c3cc(C)c(C)cc3C)nc2n1` (centres undefined), which inhibition is on record?
Answer: 3.12%

Question: `COc1ccc(N2CCN(C(=O)CCNC(=O)c3ccc(Br)cc3)CC2)cc1` was tested. Which inhibition did it give?
Answer: -8.57%

Question: With `Cc1cccc(C)c1NC(=O)CSc1ccc([N+](=O)[O-])cn1` as the molecule, how does the inhibition read?
Answer: 5.11%

Question: `Cc1cc(Cl)c(S(=O)(=O)Nc2ccc3c(c2)OCCO3)cc1OCC(N)=O` was tested. Which inhibition did it give?
Answer: 35.7% (active)

Question: Which inhibition does the source give for `O=C(Nc1cccc(F)c1)c1cc(-c2ccco2)nc2ccccc12` here?
Answer: -14.9%

Question: Which inhibition does the source give for `COc1cc(/C=N/NC(=O)c2cc(C)n(-c3ccc(F)cc3)c2C)cc(OC)c1O` here?
Answer: 35.7% (active)

Question: How did the inhibition turn out when `NC(=S)N/N=C/c1coc2cc(Cl)ccc2c1=O` was run?
Answer: 0.72%

Question: With `O=[N+]([O-])c1ccc(O)c(/C=N/Nc2ccccc2[N+](=O)[O-])c1` as the molecule, how does the inhibition read?
Answer: 0.98%

Question: Which inhibition does the source give for `COC1(C2=NCCN2)COc2ccccc2O1` (centres undefined) here?
Answer: 10.3%

Question: For `O=c1oc2ccccc2cc1-c1csc(Nc2ccc(O)cc2)n1`, which inhibition is on record?
Answer: 5.73%

Question: For `CCOC(=O)c1ccc(NC(=O)c2c(N)n(C)c(=O)[nH]c2=O)cc1`, which inhibition is on record?
Answer: -7.15%

Question: `O=C(NNc1ccccn1)c1ccc(Cl)nc1` was tested. Which inhibition did it give?
Answer: 12.7%

Question: Which inhibition does the source give for `O=[N+]([O-])c1ccc(N/N=C/c2ccccc2)cc1` here?
Answer: 2.07%

Question: How did the inhibition turn out when `Cc1cc(C)c(S(=O)(=O)NCC(c2ccc3c(c2)OCO3)N2CCOCC2)c(C)c1` (centres undefined) was run?
Answer: 3.98%

Question: With `CC(=O)c1c(C)[nH]c(C(=O)CN2C(=O)NC(C)(C)C2=O)c1C` as the molecule, how does the inhibition read?
Answer: -0.38%

Question: `S=c1[nH]nc(-c2ccc(Cl)cc2)n1CC1CCCO1` (centres undefined) was tested. Which inhibition did it give?
Answer: 6.47%

Question: `COc1ccc(N(C(=O)c2cccnc2)S(=O)(=O)c2ccc(OC)c(OC)c2)cc1` was tested. Which inhibition did it give?
Answer: 8.53%

Question: Which inhibition does the source give for `CCc1ccc(Nc2n[n+](-c3ccccc3)c(-c3cccc(Cl)c3Cl)s2)cc1` here?
Answer: 5.75%

Question: For `O=C(NCCC1CCCCN1S(=O)(=O)c1ccc(Cl)cc1)C(=O)NCc1ccco1` (centres undefined), which inhibition is on record?
Answer: -0.26%

Question: For `COc1cccc(NC(C)=[N+](C)CCNS(=O)(=O)c2ccc(Cl)cc2)c1`, which inhibition is on record?
Answer: 8.66%

Question: How did the inhibition turn out when `CC(C)CC[n+]1ccn(C2=C([O-])c3ccccc3C(=O)/C2=N\S(=O)(=O)c2ccccc2)c1` was run?
Answer: 70.8% (active)

Question: `CCN(CC(=O)NCc1ccc(Cl)cc1)C(=O)CSc1ccccc1` was tested. Which inhibition did it give?
Answer: -6.37%

Question: With `O=C(Cc1ccc(Cl)cc1)NC(=S)Nc1ccccc1O` as the molecule, how does the inhibition read?
Answer: -0.02%

Question: With `Clc1ccccc1CSc1nnc(-c2ccco2)c(-c2ccco2)n1` as the molecule, how does the inhibition read?
Answer: 53% (active)

Question: With `COC(=O)CCCC1=CC2=C(c3ccccc3)C(=O)C(C)(OC(=O)C3CCCC3)C(=O)C2=CN1c1ccc(OC)cc1` (centres undefined) as the molecule, how does the inhibition read?
Answer: 40% (active)

Question: `C#CCOCCOCCOCCNc1nc(N2CCN(C(=O)Cn3cc(CCCCN)nn3)CC2)nc(N2CCN(C(=O)[C@H](CCCCN)n3cc(CCC(=O)O)nn3)CC2)n1` was tested. Which inhibition did it give?
Answer: 6.12%

Question: With `CC(C)(C)c1cc(C(=O)N/N=C/c2ccc([N+](=O)[O-])s2)n[nH]1` as the molecule, how does the inhibition read?
Answer: 37% (active)

Question: With `O=C(NCCCN1CCCC1=O)c1ccc(S(=O)(=O)Nc2ccccc2)cc1` as the molecule, how does the inhibition read?
Answer: 0.39%

Question: Which inhibition does the source give for `CN1c2ccc(C=O)c3c(C=O)ccc(c23)N(C)C1(C)C` here?
Answer: 72.9% (active)

Question: With `O=C(Cc1cc(=O)[nH][nH]1)N/N=C/c1ccccc1[N+](=O)[O-]` as the molecule, how does the inhibition read?
Answer: 49.5% (active)

Question: With `O=C(Nc1ccc2nc3n(c(=O)c2c1)CCCC3)c1ccc(Cl)nc1` as the molecule, how does the inhibition read?
Answer: -3.93%

Question: Which inhibition does the source give for `O=C(CN1C(=O)C2C3CCC(C3)C2C1=O)Oc1ccc2ccccc2c1` (centres undefined) here?
Answer: 12.6%

Question: For `COc1ccc(-c2csc(Cc3nc(O)cs3)n2)cc1`, which inhibition is on record?
Answer: 8.36%

Question: How did the inhibition turn out when `O=c1[nH]c(SCc2ccccc2)nnc1-c1ccccc1` was run?
Answer: -7.41%

Question: With `O=C1Nc2c(Br)cc(Br)cc2C1(O)N1CCOCC1` (centres undefined) as the molecule, how does the inhibition read?
Answer: 71.2% (active)

Question: How did the inhibition turn out when `Cc1ccc(SCCSc2ncccn2)cc1` was run?
Answer: -0.48%

Question: `CCN1CCN(C(=O)N[C@@H](C(=O)N[C@@H]2C(=O)N3C(C(=O)O)=C(CSc4nnnn4C)CS[C@H]23)c2ccc(O)cc2)C(=O)C1=O` was tested. Which inhibition did it give?
Answer: -2.08%

Question: How did the inhibition turn out when `Cc1cccc(N2CCN(c3ccc(NC(=O)/C=C\C(=O)O)cc3)CC2)c1` was run?
Answer: 42.2% (active)

Question: How did the inhibition turn out when `Oc1c(C=Nc2cccc3nsnc23)ccc2ccccc12` was run?
Answer: 64.1% (active)

Question: `Cc1c(C)n2c(SCC(=O)NC3CCCC3)nnc2[nH]c1=O` was tested. Which inhibition did it give?
Answer: 3.72%

Question: Which inhibition does the source give for `COc1ccc(-c2csc3ncnc(N4CCN(S(=O)(=O)c5cccc(F)c5)CC4)c23)cc1` here?
Answer: -26.4%

Question: Which inhibition does the source give for `CCOc1ccc(/C=C/C(=O)N(CC)CC(=O)NCc2cccs2)cc1OC` here?
Answer: 19.7%

Question: With `CCCNC(=O)c1c(N)n(-c2ccc(S(N)(=O)=O)cc2)c2nc3ccccc3nc12` as the molecule, how does the inhibition read?
Answer: -3.18%

Question: How did the inhibition turn out when `CCOc1ccc(CCNC(=O)CN2C(=O)NC3(CCc4ccccc43)C2=O)cc1OCC` (centres undefined) was run?
Answer: 1.55%

Question: `COCCNC(=O)Nc1ccc2nc(-c3ccco3)c(-c3ccco3)nc2c1` was tested. Which inhibition did it give?
Answer: 69.1% (active)

Question: Which inhibition does the source give for `Oc1ccc2ccccc2c1N=Nc1nccs1` here?
Answer: 52% (active)

Question: How did the inhibition turn out when `CN(C)CCc1c[nH]c2ccc(Cn3cncn3)cc12` was run?
Answer: 4.56%
